# Inconclusive results are not listed. The source made the active and inactive calls. Calls come from the whole dose curve; as a rule, active = well fitted cell-killing curve with a large enough effect in the repeat runs; inconclusive = weak or mixed curves, or effect the other way; inactive = flat fitted curve, though single readings scatter.
# Experiment: qHTS assay to identify small molecule antagonists of the estrogen receptor alpha (ER-alpha) signaling pathway using the BG1 cell line in the presence of 0.1 nM 17-beta-estradiol - cell viability counter screen (AID 1259241); note: nearly all actives have a fitted effect of over 40% in size
# Settings: VM7Luc4E2 (BG1) viability, CellTiter-Fluor protease, 22 h, 0.1 nM estradiol agonist added; series mostly up to 92.4 µM; activity change, negative = cytotoxicity: at the top concentration
# Source text: National Center for Advancing Translational Sciences [NCATS]
# NIH Chemical Genomics Center [NCGC]
# U.S. Environmental Protection Agency [EPA]
# National Institutes of Environmental Health Sciences [NIEHS]
# National Toxicology Program [NTP]
# U.S. Food and Drug Administration [FDA]
# Estrogen receptor (ER), a member of the nuclear hormone receptor plays an important role in development, metabolic homeostasis and reproduction. Two subtypes of ER, ER-alpha and ER-beta, have similar expression patterns with some uniqueness in both types. Endocrine disrupting chemicals (EDCs) and their interactions with steroid hormone receptors like ER causes disruption of normal endocrine function. Therefore, it is important to understand the effect of environmental chemicals in ER signaling pathway. For identifying ER antagonists, VM7Luc4E2 cell line was used to screen against Tox21 compound libraries.
# VM7Luc4E2 cell line (provided by Denison MS, University of California) endogenously express full-length ER-alpha and is stably transfected with a plasmid containing four estrogen responsive elements (ERE) upstream of a luciferase reporter gene. The current screening for identification of ER-alpha inhibitors against Tox21 compound libraries used lower concentration (0.1 nM) of 17beta-Estradiol as a stimulator. The cytotoxicity of the Tox21 compound libraries against VM7Luc4E2 cell line was tested by measuring live-cell protease activity using CellTiter-Fluor assay in the same wells.
# Tox21 Assay Protocol Summary:
# VM7Luc4E2 cells were cultured in phenol red free assay medium containing 10% charcoal stripped FBS for 5 days prior to the assay. The cells were dispensed at 4,000 cells/well in 4 uL of assay medium into white wall/solid-bottom 1536-well plates (Corning Life Sciences, Corning, NY) using a Multidrop Combi (ThermoFisher Scientific, Waltham, MA) dispenser. After the assay plates were incubated at 37C and 5% CO2 for 24 hr, 23 nL of compounds dissolved in DMSO, positive controls or DMSO only was transferred to the assay plates by a Pintool station (Kalypsys, San Diego, CA). The transfer of compounds was followed by the addition of 1 uL of 0.1 nM (final concentration) agonist (17beta-Estradiol)/assay medium using a Flying Reagent Dispenser (FRD, Aurora Discovery, San Diego, CA). The plates were incubated at 37C and 5% CO2 for 22 hr. For cytotoxicity assay, 1 uL of CellTiter-Fluor reagent (Promega Corporation, Madison, WI) was added to each well using the FRD and after 30 min incubation at 37C and 5% CO2, The fluorescence intensity was measured using ViewLux plate reader (PerkinElmer, Shelton, CT).
# % is set by controls: 0 for no effect and ±100 for the full control effect; potency is the fitted concentration of half-maximal effect.
SMILES,Potency,"activity change, negative = cytotoxicity"
O=[N+]([O-])c1cc(C2CCCCC2)c(O)c([N+](=O)[O-])c1,27.2 µM (active),–
Nc1cccc2c1CN(C1CCC(=O)NC1=O)C2=O (stereo not given),–,3.43% [at 42.5 µM] (inactive)
Cc1ccccc1N=C(N)Nc1ccccc1C,–,-11.4% (inactive)
CCCCC(CC)CN (stereo not given),–,7.98% (inactive)
CNC(=O)c1cnn(-c2nc(N)c3ncn([C@@H]4O[C@H](CO)[C@@H](O)[C@H]4O)c3n2)c1,–,-9.99% [at 42.5 µM] (inactive)
CCOC(C)=O,–,7.81% (inactive)
C[C@H]1C[C@H](O)c2ccsc2S1(=O)=O,–,4.27% [at 42.5 µM] (inactive)
C=Cc1ccc(S(=O)(=O)O)cc1,–,0.999% (inactive)
CC(=O)N/N=C/c1ccc([N+](=O)[O-])o1,–,-13.9% [at 42.5 µM] (inactive)
FC(F)(F)c1ccccc1Cl,–,5.78% (inactive)
CCCCCCCCN,–,0% (inactive)
CCCCCCCCCCCCCCN(CCO)CCO,–,16.2% (inactive)
CN1C(C(=O)Nc2ccccn2)=C(O)c2sccc2S1(=O)=O,–,-26.8% [at 42.5 µM] (inactive)
CCC(C)COC(C)=O (stereo not given),–,0% (inactive)
CCCCN(CCN(CCCC)C(=O)N1CCOCC1)C(=O)N1CCOCC1,–,-5.33% [at 42.5 µM] (inactive)
C[C@@]12CCC[C@H]1[C@@H]1CC[C@H]3C[C@@H](O)CC[C@]3(C)[C@H]1CC2,–,5.55% [at 42.5 µM] (inactive)
COc1ccccc1NC(=O)c1cc2ccccc2cc1O,–,15.9% (inactive)
COc1cc(N)c(Cl)cc1C(=O)NC1CCN(CCCOc2ccc(F)cc2)CC1OC (stereo not given),–,-22.1% [at 42.5 µM] (inactive)
CCOC(=O)c1ccc(I)cc1,–,5.54% (inactive)
Cc1cccc(N(C)C(=S)Oc2ccc3c(c2)CCC3)c1,–,-5.03% [at 42.5 µM] (inactive)

SMILES,Potency,"activity change, negative = cytotoxicity"
CCC(C)(C)OC,–,13.3% (inactive)
O=C1CCCCCCCCCCOCCCCO1,–,1.33% (inactive)
Cc1ccco1,–,16.2% (inactive)
C[C@@H](O[C@H]1OCCN(Cc2n[nH]c(=O)[nH]2)[C@H]1c1ccc(F)cc1)c1cc(C(F)(F)F)cc(C(F)(F)F)c1,–,0.93% [at 42.5 µM] (inactive)
Oc1cccc(Nc2ccccc2)c1,–,-9.06% (inactive)
CCCCCC[C@@H](O)C/C=C\CCCCCCCC(=O)OCC(O)CO (stereo not given in full),–,3.77% (inactive)
COc1ccccc1Oc1c(NS(=O)(=O)c2ccc(C(C)(C)C)cc2)nc(-c2ncccn2)nc1OCCO,–,0.0399% [at 42.5 µM] (inactive)
C[C@]12CC[C@@H]3c4ccc(O)cc4CC[C@H]3[C@@H]1CC[C@@H]2OC(=O)CCC1CCCC1,inactive,–
CC(=O)c1cc2ccccc2s1,–,0.166% [at 42.5 µM] (inactive)
CCCC(C(=O)OCCN(CC)CC)(c1ccccc1)c1ccccc1,–,-16.1% [at 42.5 µM] (inactive)
CO/N=C(/C(=O)N[C@@H]1C(=O)N2C(C(=O)O)=C(COC(N)=O)CS[C@H]12)c1ccco1,–,0% (inactive)
O=C1NC(=O)c2cc([N+](=O)[O-])ccc21,–,12% (inactive)
CC(C)=CCC1C(=O)N(c2ccccc2)N(c2ccccc2)C1=O,–,7.46% [at 42.5 µM] (inactive)
CC(C)=CCC/C(C)=C/CC/C(C)=C/CCC(=O)OC/C=C(\C)CCC=C(C)C,–,1.69% [at 42.5 µM] (inactive)
CC(CCC(=O)O)C(=O)O (stereo not given),–,19.6% (inactive)
CC(C)(c1ccccc1)c1ccccc1,–,17.3% (inactive)
CCC(=O)C1CC(C(C)C)CC=C1C (stereo not given),–,1.5% (inactive)
O=C(O)CCC(=O)C(=O)O,–,0% (inactive)
c1cc(N(CC2CO2)CC2CO2)ccc1Cc1ccc(N(CC2CO2)CC2CO2)cc1 (stereo not given),–,-15% (inactive)
CO[C@]1(NC(=O)CSC(F)F)C(=O)N2C(C(=O)O)=C(CSc3nnnn3CCO)CO[C@H]21,–,9.51% [at 42.5 µM] (inactive)
